Results from PubChem BioAssay.
The source made the active and inactive calls.

Experiments:
[1] = test system: PRMT1 (protein arginine N-methyltransferase 1); experiment: PRMT1 binders on small-molecule microarrays, primary screen, biochemical, small-molecule microarray, 635 nm fluorescence (AID 1088); conditions: small-molecule microarray binding, higher = more signal;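 also: binding of Prmt1 protein to compounds spotted on small-molecule microarray slides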
[2] = yeast growth modulation, basal conditions, primary screen, YJM789 clinical isolate, OD600, 24 h (AID 1089);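 also: growth of clinical yeast isolate S. cerevisiae YJM 789 seeded 1000 cells per well; test concentration not given here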; conditions: S. cerevisiae YJM789 growth, higher = more signal, called active from +8 up or from −8 down
[3] = fission yeast growth modulation, primary screen, strain 972, OD600, 24 h, no modulator (AID 1090);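 also: basal condition with compound alone and no growth modifier present; test concentration not given here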; conditions: S. pombe 972 growth, higher = more signal, called active from +8 up or from −8 down
[4] = S. cerevisiae growth modulation with rapamycin, primary screen, strain BY4716, OD600, 96 h (AID 1091); conditions: higher = more signal, called active from +8 up or from −8 down; also: test concentration not given here
[5] = molecular target: Torsin-1A-interacting protein 2 (Homo sapiens) (UniProt Q8NFQ8); experiment: LULL1 binders on small-molecule microarray, primary screen, cell lysate, human LULL1 lysate, 635/667 nm fluorescence (AID 1092); conditions: hLULL1 lysate binding, 635 nm fluorescence, higher = more signal;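 also: probe is lysate of COS7 cells overexpressing human LULL1; score merges per-feature 667 nm fluorescence with signal-to-noise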
Torsin-1A-interacting protein 2 (Homo sapiens), sequence (Q8NFQ8 whole entry, looked up): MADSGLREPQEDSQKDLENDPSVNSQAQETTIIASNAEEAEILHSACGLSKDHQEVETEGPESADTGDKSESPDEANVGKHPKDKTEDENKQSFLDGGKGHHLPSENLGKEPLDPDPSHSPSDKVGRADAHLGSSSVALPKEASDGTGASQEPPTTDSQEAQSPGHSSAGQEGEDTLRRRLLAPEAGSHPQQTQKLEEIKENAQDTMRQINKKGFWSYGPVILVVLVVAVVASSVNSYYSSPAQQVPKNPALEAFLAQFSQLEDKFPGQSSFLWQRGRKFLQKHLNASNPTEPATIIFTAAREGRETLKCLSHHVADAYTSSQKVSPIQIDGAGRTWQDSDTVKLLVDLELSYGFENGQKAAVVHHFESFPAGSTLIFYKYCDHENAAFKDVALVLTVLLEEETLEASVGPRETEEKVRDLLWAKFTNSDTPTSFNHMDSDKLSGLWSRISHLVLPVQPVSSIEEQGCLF

[6] = E. coli growth modulation, two-sided OD650, primary screen, E. coli filamentation project, strain DRC41, 24 h (AID 1093); conditions: OD650, 24 h, higher = more signal, called active from +8 up or from −8 down;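 also: MC1000 strain lacking acrAB efflux and sulA so SOS filamentation is blocked; test concentration not given here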
[7] = small-molecule microarray binders of probe aLefty2, primary screen, biochemical, biotinylated probe, 635/667 nm fluorescence (AID 1094); conditions: higher = more signal;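 also: score merges spot fluorescence near 667 nm with spot signal-to-noise ratio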
[8] = test system: Noggin (protein binding on small-molecule microarray); experiment: Noggin binders on small-molecule microarray, primary screen, biochemical, 635/667 nm fluorescence (AID 1095); conditions: 635 nm fluorescence, higher = more signal;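 also: score merges 667 nm feature fluorescence with signal to noise over triplicate slides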
[9] = molecular target: Neurogenic locus notch homolog protein 3 (Homo sapiens) (UniProt Q9UM47); experiment: NOTCH3 binders on small-molecule microarray, primary screen, biochemical, 635/667 nm fluorescence (AID 1096); conditions: NOTCH3 binding, 635 nm fluorescence, higher = more signal
Neurogenic locus notch homolog protein 3 (Homo sapiens), sequence (Q9UM47 whole entry, looked up): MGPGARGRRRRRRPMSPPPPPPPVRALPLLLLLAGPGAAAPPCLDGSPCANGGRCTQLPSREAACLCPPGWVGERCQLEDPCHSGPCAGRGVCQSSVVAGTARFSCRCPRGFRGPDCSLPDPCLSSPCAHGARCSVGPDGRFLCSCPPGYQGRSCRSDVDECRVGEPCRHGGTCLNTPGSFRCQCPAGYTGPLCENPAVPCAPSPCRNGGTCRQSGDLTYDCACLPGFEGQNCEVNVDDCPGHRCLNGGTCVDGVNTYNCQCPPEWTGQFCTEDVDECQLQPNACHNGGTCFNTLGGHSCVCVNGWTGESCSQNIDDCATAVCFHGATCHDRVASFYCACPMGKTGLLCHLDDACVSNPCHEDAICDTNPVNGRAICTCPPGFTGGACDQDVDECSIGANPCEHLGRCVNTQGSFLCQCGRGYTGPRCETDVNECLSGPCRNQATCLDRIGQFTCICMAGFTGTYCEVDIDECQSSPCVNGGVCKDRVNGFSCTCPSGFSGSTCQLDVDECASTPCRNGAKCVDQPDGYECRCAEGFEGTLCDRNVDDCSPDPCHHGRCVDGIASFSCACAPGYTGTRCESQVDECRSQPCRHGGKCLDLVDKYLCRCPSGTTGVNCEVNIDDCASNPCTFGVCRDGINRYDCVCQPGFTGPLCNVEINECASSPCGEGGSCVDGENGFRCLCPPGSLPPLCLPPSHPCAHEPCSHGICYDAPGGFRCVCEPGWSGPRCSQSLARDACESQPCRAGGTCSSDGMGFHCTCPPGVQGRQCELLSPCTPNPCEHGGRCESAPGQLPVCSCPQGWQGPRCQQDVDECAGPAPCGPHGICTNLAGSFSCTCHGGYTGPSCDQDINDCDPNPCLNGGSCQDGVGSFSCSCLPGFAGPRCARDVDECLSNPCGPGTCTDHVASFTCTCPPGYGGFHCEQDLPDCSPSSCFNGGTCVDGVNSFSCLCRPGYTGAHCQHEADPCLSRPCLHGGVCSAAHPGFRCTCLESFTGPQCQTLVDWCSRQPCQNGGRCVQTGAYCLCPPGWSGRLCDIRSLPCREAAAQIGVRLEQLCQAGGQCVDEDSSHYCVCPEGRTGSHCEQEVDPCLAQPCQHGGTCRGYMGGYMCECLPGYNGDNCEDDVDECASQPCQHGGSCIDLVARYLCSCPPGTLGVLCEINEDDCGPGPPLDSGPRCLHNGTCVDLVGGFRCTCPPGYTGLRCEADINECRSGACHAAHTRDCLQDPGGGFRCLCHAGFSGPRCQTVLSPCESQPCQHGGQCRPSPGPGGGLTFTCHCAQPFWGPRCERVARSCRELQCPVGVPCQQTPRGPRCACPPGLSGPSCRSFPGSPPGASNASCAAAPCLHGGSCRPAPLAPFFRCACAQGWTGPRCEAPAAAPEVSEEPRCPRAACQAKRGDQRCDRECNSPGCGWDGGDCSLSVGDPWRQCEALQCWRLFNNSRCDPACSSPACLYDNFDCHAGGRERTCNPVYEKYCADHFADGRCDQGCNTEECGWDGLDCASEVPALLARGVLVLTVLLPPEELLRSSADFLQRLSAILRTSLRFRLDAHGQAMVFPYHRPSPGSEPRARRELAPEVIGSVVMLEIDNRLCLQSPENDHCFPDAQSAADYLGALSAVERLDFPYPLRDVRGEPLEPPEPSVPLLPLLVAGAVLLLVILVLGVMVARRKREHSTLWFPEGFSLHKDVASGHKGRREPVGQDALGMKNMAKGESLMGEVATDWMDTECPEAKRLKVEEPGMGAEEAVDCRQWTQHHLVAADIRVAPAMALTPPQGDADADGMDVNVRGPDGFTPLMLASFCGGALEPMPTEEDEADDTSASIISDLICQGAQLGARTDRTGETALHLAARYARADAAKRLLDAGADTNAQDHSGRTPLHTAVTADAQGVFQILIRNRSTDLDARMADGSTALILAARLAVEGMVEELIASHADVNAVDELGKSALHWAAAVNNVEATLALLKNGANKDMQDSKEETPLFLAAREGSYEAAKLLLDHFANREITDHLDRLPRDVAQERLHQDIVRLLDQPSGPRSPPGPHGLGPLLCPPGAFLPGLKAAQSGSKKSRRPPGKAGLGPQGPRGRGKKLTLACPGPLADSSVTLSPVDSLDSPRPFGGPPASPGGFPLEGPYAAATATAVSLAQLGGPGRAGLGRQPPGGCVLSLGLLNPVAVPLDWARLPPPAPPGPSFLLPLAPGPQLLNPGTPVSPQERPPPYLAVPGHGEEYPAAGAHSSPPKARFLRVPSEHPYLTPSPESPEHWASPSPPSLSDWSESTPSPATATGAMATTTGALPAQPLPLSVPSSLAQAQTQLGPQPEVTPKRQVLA

[10] = small-molecule microarray binders of probe aEGFR, primary screen, biochemical, biotinylated probe, 635/667 nm fluorescence (AID 1097); conditions: higher = more signal;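 also: probe is a biotinylated anti-EGFR antibody binding compounds printed on slides; score combines fluorescence near 667 nm and signal to noise of each spot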

Compound | composite z-score [1] | z-score [2] | z-score [3] | z-score [4] | composite z-score [5] | z-score [6] | composite z-score [7] | composite z-score [8] | composite z-score [9] | composite z-score [10]
CCCN1C(=O)[C@@H]2Cc3c([nH]c4ccccc34)[C@@H](c3cccc(O)c3)N2C1=O | 0.213 | -0.521 (inactive) | -0.132 (inactive) | 0.385 (inactive) | 0.379 | 0.317 (inactive) | -0.0823 | 0.287 | 0.423 | -0.0424
COc1ccc([Si](C)(C)[C@@H]2[C@@H](CCO)O[C@]3(C(=O)N(Cc4ccccc4)c4ccc(N5CCCCC5=O)cc43)[C@H]2C)cc1 | 1.56 | 3.43 (inactive) | -0.536 (inactive) | 4.86 (inactive) | 2.06 | 2.63 (inactive) | -0.0151 | 0.901 | 1.11 | -0.0828
O=C1O[C@H](c2ccccc2)[C@H](c2ccccc2)N2[C@H]1[C@@H](C(=O)N1CCN(c3ncccn3)CC1)[C@]1(C(=O)Nc3ccc(C#CCCO)cc31)[C@H]2c1ccccc1OCCO | 1.54 | 1.36 (inactive) | -1.62 (inactive) | 3.87 (inactive) | 2.79 | 0.797 (inactive) | -0.166 | 0.942 | 1.06 | -0.0014
COc1cccc(C)c1NC(=O)O[C@H]1[C@H](OC(=O)Nc2ccccc2)[C@H](OC(=O)Nc2ccccc2)[C@@H](OC)O[C@@H]1CO | 1.55 | 0.547 (inactive) | 1.03 (inactive) | 3.23 (inactive) | 3.35 | -0.721 (inactive) | 0.0682 | 0.203 | 0.93 | -0.125
O=C1O[C@@H](c2ccccc2)[C@@H](c2ccccc2)N2[C@@H](c3ccc(O)cc3)[C@]3(C(=O)Nc4ccc(C#CC5(O)CCCCCC5)cc43)[C@@H](C(=O)N3CCN(c4ncccn4)CC3)[C@H]12 | 1.34 | 0.979 (inactive) | 0.37 (inactive) | 0.924 (inactive) | 2.75 | 1.52 (inactive) | -0.114 | 0.864 | 0.886 | -0.0399
COc1ccc([Si](C)(C)[C@@H]2[C@@H](CC(=O)N(CCO)Cc3ccccc3)O[C@]3(C(=O)N(C)c4c(Br)cc(C)cc43)[C@H]2C)cc1 | 1.37 | -0.8 (inactive) | 0.0424 (inactive) | 0.991 (inactive) | 0.214 | -1.37 (inactive) | -0.149 | 1.56 | 0.92 | -0.0978
COCCCNC(=O)[C@@H]1c2ccccc2C(=O)N(c2ccc(C)cn2)[C@H]1c1ccc(CO)cc1 | -0.0842 | 0.331 (inactive) | -1.18 (inactive) | -0.19 (inactive) | 0.674 | -2.29 (inactive) | 0.0748 | -1.73 | -0.502 | -0.379
CCOC(=O)C1=CC[C@@H](c2cccc(Br)c2)N(S(=O)(=O)c2ccc(C)cc2)[C@H]1c1ccc([N+](=O)[O-])cc1 | 1.53 | -0.412 (inactive) | -5.06 (inactive) | 3.93 (inactive) | 2.96 | -0.3 (inactive) | -0.0615 | 0.496 | 1.15 | 0.254
COCCCNC(=O)[C@@]1(Cc2ccccc2)COC(c2ccc(OCCCO)cc2)=N1 | 1.49 | -1.29 (inactive) | -1.98 (inactive) | -1.27 (inactive) | 3.55 | 1.47 (inactive) | 0.0634 | -0.233 | 0.117 | -0.0828
CO[C@H]1O[C@H](CO)[C@@H](OC(=O)Nc2cccc(F)c2)[C@H](OC(=O)Nc2ccc3c(c2)OCO3)[C@H]1OC(=O)Nc1ccc2c(c1)OCO2 | 1.55 | 1.38 (inactive) | 1.29 (inactive) | 1.6 (inactive) | 3.25 | 1.76 (inactive) | -0.0025 | 1.07 | 0.649 | -0.142
COCCCNC(=O)[C@@]1(Cc2ccccc2CN=[N+]=[N-])N=C(c2ccc(OCCCO)cc2)O[C@H]1c1ccccc1N=[N+]=[N-] | 1.31 | -0.299 (inactive) | -0.954 (inactive) | 2.08 (inactive) | 2.67 | 2.53 (inactive) | 0.214 | 0.399 | 0.671 | 0.525
COCCCNC(=O)[C@]1(Cc2ccccc2CN=[N+]=[N-])N=C(c2ccc(OCCCO)cc2)O[C@@H]1c1ccccc1CN=[N+]=[N-] | 1.51 | -0.353 (inactive) | 1.34 (inactive) | 31.6 (active) | 3.17 | 0.378 (inactive) | 0.419 | 0.342 | 0.697 | 0.332
CCCC=C(CCC)[C@@H](NC(=O)Cc1ccccc1)c1ccc(C(=O)OC)cc1 | 0.658 | 0.761 (inactive) | 0.847 (inactive) | 0.762 (inactive) | 1.54 | -0.556 (inactive) | 1.1 | 0.234 | 0.505 | 0.577
[N-]=[N+]=NCc1ccccc1C[C@@]1(C(=O)NCCN2CCOCC2)N=C(c2ccc(OCCCO)cc2)O[C@@H]1c1ccccc1CN=[N+]=[N-] | 1.56 | -0.0759 (inactive) | -0.67 (inactive) | 2.01 (inactive) | 2.84 | 1.24 (inactive) | 0.146 | 1.11 | 1.08 | 0.177
C=C(/C(=C/C[C@@H](OC(=O)c1ccncc1)c1ccccc1OCCO)c1cnc2ccccc2c1)C(C)C | 1.54 | -24.2 (active) | -20.3 (active) | -4.07 (inactive) | 2.72 | -0.0023 (inactive) | 0.0113 | 1.91 | 1.07 | 0.0381
COc1ccc(C#Cc2ccc3c(c2)[C@]2(C(=O)N3)[C@H](C(=O)O)[C@H]3C(=O)O[C@H](c4ccccc4)[C@H](c4ccccc4)N3[C@@H]2c2ccc(OCCO)cc2)cc1 | 1.55 | 2.76 (inactive) | -0.0666 (inactive) | 1.08 (inactive) | 2.37 | 2.26 (inactive) | 0.054 | 1 | 1.1 | -0.0433
COCC(=C=CC[C@@H](O)c1ccccc1OCCO)C[C@@H](O)c1ccccn1 | 1.29 | -0.108 (inactive) | -1.4 (inactive) | -0.856 (inactive) | 2.97 | -0.224 (inactive) | -0.0825 | 0.416 | 0.88 | -0.0512
C#CCOC(=O)N[C@H](C=CCCCC)c1ccccc1 | -0.893 | 0.126 (inactive) | -0.091 (inactive) | 0.0673 (inactive) | 2.96 | 0.392 (inactive) | 0.148 | -0.373 | -0.404 | 0.0082
CCCNC(=O)[C@@H]1c2ccccc2C(=O)N(CC23CC4CC(CC(C4)C2)C3)[C@H]1c1ccc(CO)cc1 | 1.44 | -0.449 (inactive) | -1.63 (inactive) | 0.835 (inactive) | 2.79 | -0.693 (inactive) | 0.267 | 0.406 | 1.1 | 0.167
COCCOC(=O)N1C(=O)[C@@]2(c3cc(C#CCC(C(=O)OC)C(=O)OC)ccc31)[C@H](c1ccc(OCCO)cc1)N1[C@H](c3ccccc3)[C@H](c3ccccc3)OC(=O)[C@H]1[C@@H]2C(N)=O | 1.51 | 1.47 (inactive) | 0.561 (inactive) | 4.48 (inactive) | 3.22 | 0.237 (inactive) | 0.011 | 0.543 | 1.13 | -0.0238
COC(=O)[C@@]1(Cc2ccc(OC)cc2)[C@H]2c3cc(C(=O)N(C)C)n(Cc4cc(F)c(F)c(F)c4)c3C[C@H]2CN1C(=O)c1ccccc1 | 0.456 | 0.725 (inactive) | 0.129 (inactive) | 4.07 (inactive) | 3.44 | -0.909 (inactive) | 0.625 | -0.217 | 1.04 | 0.58
CCOC(=O)C[C@H]1[C@H](OC(=O)Cc2ccc3c(c2)OCO3)[C@@H](NC(=O)c2ccccc2)c2cc(OCCCO)ccc2N1C(=O)c1ccccc1 | 0.267 | -0.0172 (inactive) | -0.462 (inactive) | 0.205 (inactive) | 1.27 | 1.48 (inactive) | -0.166 | 0.53 | 0.713 | -0.125
